# Results reported in PubChem BioAssay AID651821 (The Scripps Research Institute Molecular Screening Center, 2012).
# Among all 370,000 compounds or so, about 4,700 (1.3%) were called active. Shown is part of a subset that was picked to be rich in actives. A number with no mark means an inactive call.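 The calls were made as follows: active = inhibition above the plate cutoff, the mean of all test compounds on that plate plus 3 SD (cut at about 35% in these data); inactive = the rest.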
# Test: binders of r(CAG) RNA repeats, primary screen, biochemical, fluorescence (AID 651821);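 also: 0% = DMSO alone and 100% = 100 µM mitoxantrone as full dye displacement; higher means more dye released from RNA so lower well fluorescence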
# Conditions: r(CAG) RNA repeat, TO-PRO-1 dye displacement fluorescence; at 3 µM; stronger effect = higher value
row,SMILES,inhibition
1,CCOc1ncccc1C(=O)Nc1ccc(S(=O)(=O)Nc2nc(C)cc(C)n2)cc1,16.8%
2,O=C(Cc1ccccc1)Nc1ccc(C(=O)Nc2ccccc2C(=O)O)cc1,50.2% (active)
3,CN1C(=O)C2CC(O)C(SC3CC4C(=O)N(C)C(=O)C4CC3O)CC2C1=O (stereo not drawn),1.65%
4,COc1ccc(-c2cc(=O)oc3cc(OC(C)C(=O)NCC4CCC(C(=O)O)CC4)ccc23)cc1 (stereo not drawn),8.77%
5,Cc1ccc(OCc2nnc(SC/C=C/c3ccccc3)n2Cc2ccco2)cc1,5.16%
6,O=C(Nc1nonc1-c1ccc(Cl)cc1)c1ccco1,-0.35%
7,CC1CCN(C(=O)c2ncn3c2C(=O)N[C@@H](C)C3)CC1,1.9%
8,O=C(NCC1COc2ccccc2O1)c1ccc(NC(=O)c2cc(F)ccc2F)cc1 (stereo not drawn),4.71%
9,O=C(CSc1nc2c(c(=O)[nH]1)CCCC2)N1CCCCC1,3.54%
10,O=C(CSc1nc2ccccc2n1Cc1ccccc1Cl)N/N=C\c1c[nH]c2ccccc12,12.2%
11,Cc1nc2ccc(C(=O)N3CCN(C(=O)C(C)(C)C)CC3)cc2n1C1CCCC1,0.89%
12,C=CC1=C(C(=O)O)N2C(=O)[C@@H](NC(=O)/C(=N/OCC(=O)O)c3csc(N)n3)[C@H]2SC1,50.2% (active)
13,O=C1/C(=C/c2cccs2)SC(=S)N1C1CCS(=O)(=O)C1 (stereo not drawn),-0.31%
14,O=C(NC1CCC1)c1ccc(C#CC2CC2)cn1,4.07%
15,CCCCCCCCN1C(=O)[C@@H](CC(=O)NCc2ccc(C)o2)C[C@@]2(C(=O)OC)C1=C[C@H](C(C)(C)C)O[C@@H]2C,1.42%
16,CC(NCc1ccco1)C(=O)N1CCCCC1 (stereo not drawn),2.88%
17,O=C(COC(=O)CCCN1C(=O)c2cccc3cccc(c23)C1=O)NC1CCS(=O)(=O)C1 (stereo not drawn),-0.32%
18,Cc1cc(Br)cn2c(Cc3cccc(F)c3)c(-c3cccc(Br)c3)nc12,48.4% (active)
19,Cc1cccc(NC(=O)C[C@H]2CC[C@H]3[C@@H](COc4ccc(NC(=O)Nc5ccccc5)cc4C(=O)N3C)O2)c1,10.2%
20,Cc1ccc(S(=O)(=O)N2[C@@H](c3ccc(Br)cc3)C(C(=O)O)=C[C@H]2CC2CCCC2)cc1,82.8% (active)
21,CCN(CC)C(=O)CC[C@@H]1CC[C@]2(CCCN(S(=O)(=O)C3CCCCC3)C2)O1,-0.19%
22,C=CCN1C(=O)[C@@H](CC(=O)N2CCN(C(=O)c3ccco3)CC2)[C@]2(C(=O)OC)CCCCC=C12,7.73%
23,CCN(C(=O)[C@@H](C1CC1)[C@@H](O)c1ccc2ccccc2c1)c1ccccc1,-1.86%
24,CC(=O)O[C@H]1CC[C@@]2(C)[C@@H](CC[C@@H]3[C@@H]2CC[C@]2(C)[C@@H](C(C)(C)O)C[C@@H]32)C1,5.36%

row,SMILES,inhibition
1,O=C1OC(NC(=O)c2ccccc2)C(N2CCOCC2)=C1Cl (stereo not drawn),-0.63%
2,COc1ccc(C2=CN(Cc3ccccc3)C(c3ccc(OC)cc3)CC2=O)cc1 (stereo not drawn),2.54%
3,O=C1Oc2ccccc2C(=O)/C1=C/c1ccccc1O,51% (active)
4,Nc1[nH]c(C(=O)c2ccccc2)c(-c2ccc(Cl)cc2Cl)c1C(=O)c1ccccc1,5.66%
5,CSCC[C@H](NC(=O)OC(C)(C)C)C(=O)N/N=C/c1cc2ccc(C)cc2nc1Cl,3.07%
6,CC(=O)Oc1ccc(C)cc1N1C(=O)c2ccc(C(=O)O)cc2C1=O,4.11%
7,C=CCOc1cccc(C2C(C(=O)c3ccc(C)o3)=C(O)C(=O)N2c2nnc(C)s2)c1 (stereo not drawn),6.27%
8,CCc1c(C)sc(NC(=O)c2cccs2)c1C(N)=O,5.17%
9,COc1ccc(CNC(=O)CN(Cc2ccccc2Cl)C(=O)c2csnn2)cc1,3.39%
10,COc1ccc(CN(CCN2CCOCC2)C(=O)c2ccc(C)cc2)cc1OC,1.93%
11,COc1ccccc1C(=O)NC1CCCCN(C(C)C)C1=O (stereo not drawn),-0.3%
12,CCOC(=O)c1cc2cc(-c3c(C(=O)OCC)oc4cc(O)cc(O)c4c3=O)ccc2o1,42.5% (active)
13,O=C1c2ccccc2NC(c2ccccc2O)N1NS(=O)(=O)c1ccccc1 (stereo not drawn),2.81%
14,O=C(Nc1nnc(-c2ccccc2)o1)c1cc(-c2cccs2)nc2ccccc12,56.2% (active)
15,c1ccc(Cc2c(-c3ccco3)nc3c4ccccc4ccn23)cc1,13.8%
16,CC1CC(C)CN(S(=O)(=O)c2ccc(C(=O)NN3CCOCC3)cc2)C1 (stereo not drawn),-3.03%
17,O=C(O)c1ccccc1-c1ccccc1C(=O)Nc1ccccc1Br,1.52%
18,Cc1ccc(C(=O)COC(=O)c2cccc(N3C(=O)c4c(C)nc5ccccc5c4C3=O)c2)cc1C,8.76%
19,COc1ccc(NC(=O)C(c2ccncc2)n2c(=O)c(-c3cc4ccccc4[nH]3)nc3ccccc32)cc1 (stereo not drawn),19.9%
20,COc1ccccc1-c1ccc([C@@H]2C[C@H]3[C@H](CON3C)CN2S(=O)(=O)c2cc(Cl)cc(Cl)c2)cc1,5.7%
21,COC(=O)[C@]12C[C@H](CC(=O)N3CCOCC3)C(=O)N(Cc3ccc(Cl)cc3Cl)C1=C[C@H](C(C)C)O[C@@H]2C1CC1,4.69%
22,O=C(N[C@@H](Cc1c[nH]c2ccccc12)C(=O)O)OCC1c2ccccc2-c2ccccc21,59.4% (active)
23,COc1ccc(-n2c(SCC(=O)Nc3ccccc3-c3ccccc3)nnc2-c2cccnc2)cc1,0.96%
24,COc1cc(/C=C/C(=O)OCC(=O)NC(=O)NCc2ccccc2)ccc1OCC#N,-3.56%
